Assay [1] has as its target human Serotonin, 5-Hydroxytryptamine Receptor 2A (5HT2A), HTR2A (gene 3356) (UniProt P28223). The experiment in a line: NVS_GPCR_h5HT2A: NovaScreen (NVS) G Protein-Coupled Receptor Assay for human Serotonin, 5-Hydroxytryptamine Receptor 2A (5HT2A) (AID 2283249). Summed up: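 Human cortex membranes, cell-free radioligand binding; filter-based scintillation read 1.5 h after dosing. Duplicate screen at 25 uM first; displacement of specific binding (loss of signal) versus DMSO.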

The test system of assay [2] is guinea pig Muscarinic, Peripheral (Mperiperal) Receptor, Non-selective Binding, gene 100379235. The experiment in a line: NVS_GPCR_gMPeripheral_NonSelective: NovaScreen (NVS) G Protein-Coupled Receptor Assay for guinea pig Muscarinic, Peripheral (Mperiperal) Receptor, Non-selective Binding (AID 2283250). Summed up:
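Guinea pig bladder membranes, radioligand binding read 1 h after dosing by filter scintillation counting; loss of signal vs DMSO. Primary duplicate screen at 25 uM, then concentration-response up to 50 uM.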

Assay [3] concerns the target guinea pig Opioid, Kappa 1 Receptor (OpiateK), OPRK1 (gene 100135587) (UniProt P41144). The assay can be described thus: NVS_GPCR_gOpiateK: NovaScreen (NVS) G Protein-Coupled Receptor Assay for guinea pig Opioid, Kappa 1 Receptor (OpiateK) (AID 2283252).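 Also: active means reduced radioligand binding relative to DMSO.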 Put shortly: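 Signal is scintillation counts of filter-trapped radioligand bound to guinea pig cerebellar membrane receptor, measured 2 hours post-dosing. Activity is loss of binding versus DMSO, first at 25 uM in duplicate, then as concentration series for actives.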

The target in assay [4] is human Adenosine A1 Receptor (AdoRA1), ADORA1 (gene 134) (UniProt P30542). The experiment in a line: NVS_GPCR_hAdoRA1: NovaScreen (NVS) G Protein-Coupled Receptor Assay for human Adenosine A1 Receptor (AdoRA1) (AID 2283254). Put shortly:
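Hum. cortical membranes + radioligand, cmpd 1 h; filtration, scintillation count. Readout = decrease vs DMSO. Primary 25 uM dup; hits → conc. series.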

Assay [5] concerns the target human Serotonin, 5-Hydroxytryptamine Receptor 7 (5HT7), HTR7 (gene 3363) (UniProt P34969). The assay can be described thus: NVS_GPCR_h5HT7: NovaScreen (NVS) G Protein-Coupled Receptor Assay for human Serotonin, 5-Hydroxytryptamine Receptor 7 (5HT7) (AID 2283255).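 Also: hits reduce specific radioligand binding relative to DMSO.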 Summed up: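 Radioligand displacement on membranes from CHO cells expressing human 5HT7, 1 h incubation, filter-based scintillation counting. Primary screen used a single 25 uM concentration in duplicate; actives were followed up in concentration series.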

Assay [6] addresses human Adenosine A2a Receptor (AdoRA2a), ADORA2A (gene 135) (UniProt P29274). The assay can be described thus: NVS_GPCR_hAdoRA2a: NovaScreen (NVS) G Protein-Coupled Receptor Assay for human Adenosine A2a Receptor (AdoRA2a) (AID 2283256). Summed up: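 Radioligand displacement on HEK293-derived membrane protein, cell-free; filter-based scintillation counting 1.5 hours after dosing, loss of signal vs DMSO. Single-point duplicate screen at 25 uM, actives retested in concentration series.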

The target of assay [7] is human Adrenergic, Alpha 2A Receptor (Adra2A), ADRA2A (gene 150) (UniProt P08913). The experiment in a line: NVS_GPCR_hAdra2A: NovaScreen (NVS) G Protein-Coupled Receptor Assay for human Adrenergic, Alpha 2A Receptor (Adra2A) (AID 2283257). Summed up:
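Radioligand filter-binding was run on HT29-derived membranes, cell-free, read by scintillation counting 1 h after dosing. Primary screening was in duplicate at 25 uM, with concentration series in follow-up. Loss of signal versus DMSO indicates displacement.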

Assay [8] deals with human Histamine 1 Receptor (H1), HRH1 (gene 3269) (UniProt P35367). The experiment in a line: NVS_GPCR_hH1: NovaScreen (NVS) G Protein-Coupled Receptor Assay for human Histamine 1 Receptor (H1) (AID 2283268). Put shortly:
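Cell-free radioligand displacement at human H1 receptor, 1 h, filter scintillation counting; primary screen 25 uM in duplicate, hits in concentration series; loss of binding fitted vs DMSO.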

Assay [9] has as its target Muscarinic acetylcholine receptor M1 (Homo sapiens) (UniProt P11229). The experiment in a line: NVS_GPCR_hM1: NovaScreen (NVS) G Protein-Coupled Receptor Assay for human Muscarinic, M1 Receptor (AID 2283270). Put shortly: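 Cell-free radioligand displacement using membrane protein extracted from CHO cells, read by filter-based scintillation counting 1 h after dosing. Loss of bound signal fitted versus DMSO; primary screen single concentration 25 uM in duplicate, actives followed by concentration series.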

For assay [10], the target named is human Serotonin, 5-Hydroxytryptamine Receptor 6 (5HT6), HTR6 (gene 3362) (UniProt P50406). The assay can be described thus: NVS_GPCR_h5HT6: NovaScreen (NVS) G Protein-Coupled Receptor Assay for human Serotonin, 5-Hydroxytryptamine Receptor 6 (5HT6) (AID 2283253). Put shortly: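 Radioligand binding to 5HT6 in HEK293-derived membranes, cell-free, 1 h after dosing; bound ligand measured by filter-based scintillation counting. Primary screen in duplicate at 25 uM; actives retested in concentration series.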
Sequence of human Serotonin, 5-Hydroxytryptamine Receptor 6 (5HT6), HTR6 (gene 3362) (P50406 whole entry, looked up): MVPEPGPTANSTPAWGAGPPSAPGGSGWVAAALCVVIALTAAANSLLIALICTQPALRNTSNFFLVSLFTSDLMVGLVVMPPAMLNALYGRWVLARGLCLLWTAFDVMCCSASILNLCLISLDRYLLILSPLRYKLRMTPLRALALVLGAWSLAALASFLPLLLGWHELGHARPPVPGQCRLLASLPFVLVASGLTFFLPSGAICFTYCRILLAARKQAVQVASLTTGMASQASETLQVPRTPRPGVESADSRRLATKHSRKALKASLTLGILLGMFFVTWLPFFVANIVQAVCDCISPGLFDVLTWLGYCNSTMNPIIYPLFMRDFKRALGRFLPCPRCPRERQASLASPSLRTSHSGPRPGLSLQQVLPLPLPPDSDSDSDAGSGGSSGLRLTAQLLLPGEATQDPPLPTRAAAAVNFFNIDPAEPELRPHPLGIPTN

Assay [11] addresses human Adrenergic, Beta 1 Receptor (Adrb1), ADRB1 (gene 153) (UniProt P08588). The experiment in a line: NVS_GPCR_hAdrb1: NovaScreen (NVS) G Protein-Coupled Receptor Assay for human Adrenergic, Beta 1 Receptor (Adrb1) (AID 2283258). Summed up: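 Cell-free radioligand displacement on receptor from human neuroepithelioma cells; 2 h after dosing, filter-based scintillation counting. Primary screen in duplicate at 25 uM, actives retested in concentration series; loss of signal vs DMSO baseline.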

Assay [12] has as its target Beta-2 adrenergic receptor (Homo sapiens) (UniProt P07550). The experiment in a line: NVS_GPCR_hAdrb2: NovaScreen (NVS) G Protein-Coupled Receptor Assay for human Adrenergic, Beta 2 Receptor (Adrb2) (AID 2283261). Put shortly:
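Filter-based radioligand binding using receptor prepared from CHO cells, 1 h incubation, scintillation counting. Primary screen in duplicate at 25 uM, actives retested in concentration series; loss of binding relative to DMSO.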

The target of assay [13] is human Adrenergic, Beta 3 Receptor (Adrb3), ADRB3 (gene 155) (UniProt P13945). The experiment in a line: NVS_GPCR_hAdrb3: NovaScreen (NVS) G Protein-Coupled Receptor Assay for human Adrenergic, Beta 3 Receptor (Adrb3) (AID 2283262). Put shortly: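 Membranes from SK-N-MC cells pretreated with isoproterenol and 8-bromo-cAMP were used in a radioligand competitive displacement binding assay. Binding was read by filter-based scintillation counting 1 hour after dosing. Primary screening was in duplicate at 25 uM, with concentration series in follow-up.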
Sequence of human Adrenergic, Beta 3 Receptor (Adrb3), ADRB3 (gene 155) (P13945 whole entry, looked up): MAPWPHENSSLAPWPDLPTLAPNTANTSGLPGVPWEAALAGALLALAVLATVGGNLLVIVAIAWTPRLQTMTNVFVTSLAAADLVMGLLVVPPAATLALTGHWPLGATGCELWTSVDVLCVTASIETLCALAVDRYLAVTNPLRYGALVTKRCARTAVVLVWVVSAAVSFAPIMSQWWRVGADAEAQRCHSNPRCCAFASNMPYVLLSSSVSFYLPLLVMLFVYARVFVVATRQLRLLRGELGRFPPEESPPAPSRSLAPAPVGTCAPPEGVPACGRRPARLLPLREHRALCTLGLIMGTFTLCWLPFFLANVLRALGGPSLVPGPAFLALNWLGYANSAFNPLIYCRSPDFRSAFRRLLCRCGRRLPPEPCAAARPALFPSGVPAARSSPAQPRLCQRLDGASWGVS

Assay [14] deals with human Dopamine Receptor D4.4 (DRD4.4), DRD4 (gene 1815) (UniProt P21917). The experiment in a line: NVS_GPCR_hDRD4.4: NovaScreen (NVS) G Protein-Coupled Receptor Assay for human Dopamine Receptor D4.4 (DRD4.4) (AID 2283264). Put shortly: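 Radioligand displacement on human DRD4.4 from CHO-derived membranes, 1 hour incubation, bound counts read by filtration and scintillation. Primary screen in duplicate at 25 uM; actives followed up in concentration series.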
Sequence of human Dopamine Receptor D4.4 (DRD4.4), DRD4 (gene 1815) (P21917 whole entry, looked up): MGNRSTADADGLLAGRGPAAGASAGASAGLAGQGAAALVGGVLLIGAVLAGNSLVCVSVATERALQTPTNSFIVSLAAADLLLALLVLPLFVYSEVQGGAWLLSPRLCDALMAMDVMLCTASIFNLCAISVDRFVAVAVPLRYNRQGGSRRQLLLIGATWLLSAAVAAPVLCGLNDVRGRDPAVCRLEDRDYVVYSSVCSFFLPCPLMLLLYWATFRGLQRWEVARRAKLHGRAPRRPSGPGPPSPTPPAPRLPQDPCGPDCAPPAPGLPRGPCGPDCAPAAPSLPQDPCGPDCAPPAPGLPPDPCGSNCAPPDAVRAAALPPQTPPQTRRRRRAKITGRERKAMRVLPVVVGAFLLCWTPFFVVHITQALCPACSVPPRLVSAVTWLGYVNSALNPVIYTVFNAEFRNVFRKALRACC

Assay [15] deals with human Endothelin Receptor Type A (ETA), EDNRA (gene 1909) (UniProt P25101). The assay can be described thus: NVS_GPCR_hETA: NovaScreen (NVS) G Protein-Coupled Receptor Assay for human Endothelin Receptor Type A (ETA) (AID 2283265). Put shortly:
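Cell-free radioligand displacement using SH-SY5Y-derived protein, 3 h incubation, filter-based scintillation counting. Primary screen in duplicate at 25 uM; actives then run in concentration-response up to 50 uM; loss of binding fitted versus DMSO.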

Assay [16] has as its target D(1A) dopamine receptor (Homo sapiens) (UniProt P21728). The experiment in a line: NVS_GPCR_hDRD1: NovaScreen (NVS) G Protein-Coupled Receptor Assay for human Dopamine Receptor D1 (DRD1) (AID 2283269). Summed up: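 HEK293-derived receptor preparation; radioligand competitive displacement; 1 h; filtration + scintillation counting. DMSO = negative control/baseline. Primary: 25 uM, duplicate; secondary: concentration–response for actives.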

Assay [17] has as its target guinea pig Leukotriene D4 Receptor (LTD4), CYSLTR1 (gene 100135514) (UniProt Q2NNR5). The assay can be described thus: NVS_GPCR_gLTD4: NovaScreen (NVS) G Protein-Coupled Receptor Assay for guinea pig Leukotriene D4 Receptor (LTD4) (AID 2283248). Put shortly:
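Radioligand displacement on guinea pig lung membranes, 1 h incubation, filtration and scintillation counting; DMSO as negative control. Duplicate 25 uM primary screen, then singleton concentration-response up to 50 uM.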

Values joined by “and” are separate entries in the source; they are usually repeats but may differ in a detail not shown here. Equal values may be shown once. Records with an inconclusive call do not appear. Active and inactive are the calls of the source. The calls were made as follows: active = hit-call score of the fitted dose curve at least 0.9, where 1 is the maximum; inconclusive = response in the unintended direction; inactive = score below 0.9.

Sequence of guinea pig Opioid, Kappa 1 Receptor (OpiateK), OPRK1 (gene 100135587) (P41144 whole entry, looked up): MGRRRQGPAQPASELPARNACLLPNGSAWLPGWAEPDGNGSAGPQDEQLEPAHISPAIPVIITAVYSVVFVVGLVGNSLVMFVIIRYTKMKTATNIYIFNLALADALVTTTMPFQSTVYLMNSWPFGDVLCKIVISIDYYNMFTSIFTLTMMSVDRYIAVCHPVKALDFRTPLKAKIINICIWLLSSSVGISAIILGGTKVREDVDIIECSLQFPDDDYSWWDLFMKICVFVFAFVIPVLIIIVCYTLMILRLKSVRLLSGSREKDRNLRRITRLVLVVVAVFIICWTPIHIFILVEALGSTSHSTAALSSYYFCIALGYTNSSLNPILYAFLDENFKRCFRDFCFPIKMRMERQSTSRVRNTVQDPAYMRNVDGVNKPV
Sequence of human Histamine 1 Receptor (H1), HRH1 (gene 3269) (P35367 whole entry, looked up): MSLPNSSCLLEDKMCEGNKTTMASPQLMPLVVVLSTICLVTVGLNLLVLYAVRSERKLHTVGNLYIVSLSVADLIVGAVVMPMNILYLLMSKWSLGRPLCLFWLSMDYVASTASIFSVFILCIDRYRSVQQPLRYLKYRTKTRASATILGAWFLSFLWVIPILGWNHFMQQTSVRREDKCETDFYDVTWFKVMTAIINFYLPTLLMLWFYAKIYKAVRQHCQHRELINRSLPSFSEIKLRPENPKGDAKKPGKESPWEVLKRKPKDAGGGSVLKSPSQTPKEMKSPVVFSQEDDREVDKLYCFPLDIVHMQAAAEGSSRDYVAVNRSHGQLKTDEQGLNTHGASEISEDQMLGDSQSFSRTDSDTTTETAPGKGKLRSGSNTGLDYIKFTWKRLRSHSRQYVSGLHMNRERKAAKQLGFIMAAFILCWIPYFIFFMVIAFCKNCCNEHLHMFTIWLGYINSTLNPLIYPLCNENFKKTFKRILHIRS
Sequence of human Serotonin, 5-Hydroxytryptamine Receptor 7 (5HT7), HTR7 (gene 3363) (P34969 whole entry, looked up): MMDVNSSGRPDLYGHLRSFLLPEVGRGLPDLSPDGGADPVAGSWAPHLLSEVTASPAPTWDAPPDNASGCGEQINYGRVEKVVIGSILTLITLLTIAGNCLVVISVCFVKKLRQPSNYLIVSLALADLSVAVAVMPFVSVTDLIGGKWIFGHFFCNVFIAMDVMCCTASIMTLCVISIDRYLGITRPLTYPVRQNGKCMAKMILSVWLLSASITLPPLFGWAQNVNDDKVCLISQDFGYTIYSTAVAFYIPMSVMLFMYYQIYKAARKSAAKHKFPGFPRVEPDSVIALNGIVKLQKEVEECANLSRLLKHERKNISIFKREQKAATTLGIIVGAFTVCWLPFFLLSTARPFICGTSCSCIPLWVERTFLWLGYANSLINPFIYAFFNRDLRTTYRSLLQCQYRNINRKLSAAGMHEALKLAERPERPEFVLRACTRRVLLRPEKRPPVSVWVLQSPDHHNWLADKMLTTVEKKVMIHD
Sequence of human Serotonin, 5-Hydroxytryptamine Receptor 2A (5HT2A), HTR2A (gene 3356) (P28223 whole entry, looked up): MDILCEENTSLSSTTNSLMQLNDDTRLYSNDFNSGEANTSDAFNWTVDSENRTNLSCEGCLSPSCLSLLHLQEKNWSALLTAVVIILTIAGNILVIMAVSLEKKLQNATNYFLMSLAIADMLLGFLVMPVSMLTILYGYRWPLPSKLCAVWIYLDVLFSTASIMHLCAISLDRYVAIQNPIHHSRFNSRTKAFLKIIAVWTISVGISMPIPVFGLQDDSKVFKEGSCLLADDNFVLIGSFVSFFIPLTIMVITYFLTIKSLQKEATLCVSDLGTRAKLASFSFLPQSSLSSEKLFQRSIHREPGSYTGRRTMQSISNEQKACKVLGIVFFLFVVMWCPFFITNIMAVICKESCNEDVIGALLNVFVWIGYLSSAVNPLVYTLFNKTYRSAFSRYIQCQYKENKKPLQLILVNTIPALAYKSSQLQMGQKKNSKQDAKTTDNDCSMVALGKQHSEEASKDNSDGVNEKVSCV
Sequence of human Adrenergic, Beta 1 Receptor (Adrb1), ADRB1 (gene 153) (P08588 whole entry, looked up): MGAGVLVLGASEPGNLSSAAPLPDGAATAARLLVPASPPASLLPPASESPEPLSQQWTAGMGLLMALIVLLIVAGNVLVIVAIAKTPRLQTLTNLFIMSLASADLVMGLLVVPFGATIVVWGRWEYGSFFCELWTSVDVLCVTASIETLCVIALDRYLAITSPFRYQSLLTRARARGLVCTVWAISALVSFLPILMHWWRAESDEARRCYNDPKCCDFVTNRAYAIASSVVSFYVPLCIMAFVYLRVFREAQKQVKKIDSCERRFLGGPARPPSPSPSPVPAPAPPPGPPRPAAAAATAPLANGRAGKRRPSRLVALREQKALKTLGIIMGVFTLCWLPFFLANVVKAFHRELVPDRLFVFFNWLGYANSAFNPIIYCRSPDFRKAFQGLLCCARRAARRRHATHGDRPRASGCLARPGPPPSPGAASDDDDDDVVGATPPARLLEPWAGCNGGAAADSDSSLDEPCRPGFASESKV
Sequence of Beta-2 adrenergic receptor (Homo sapiens) (P07550 whole entry, looked up): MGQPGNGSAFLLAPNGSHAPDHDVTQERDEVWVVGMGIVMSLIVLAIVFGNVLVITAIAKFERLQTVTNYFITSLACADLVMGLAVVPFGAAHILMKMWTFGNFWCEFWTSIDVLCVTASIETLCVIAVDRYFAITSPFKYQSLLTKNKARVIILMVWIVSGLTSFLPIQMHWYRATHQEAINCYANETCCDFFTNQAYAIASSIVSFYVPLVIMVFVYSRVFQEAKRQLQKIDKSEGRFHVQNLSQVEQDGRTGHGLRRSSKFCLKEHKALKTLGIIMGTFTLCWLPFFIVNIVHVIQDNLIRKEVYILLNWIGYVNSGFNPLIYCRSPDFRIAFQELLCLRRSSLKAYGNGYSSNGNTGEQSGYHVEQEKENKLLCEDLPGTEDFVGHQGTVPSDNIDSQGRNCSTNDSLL
Sequence of human Adenosine A2a Receptor (AdoRA2a), ADORA2A (gene 135) (P29274 whole entry, looked up): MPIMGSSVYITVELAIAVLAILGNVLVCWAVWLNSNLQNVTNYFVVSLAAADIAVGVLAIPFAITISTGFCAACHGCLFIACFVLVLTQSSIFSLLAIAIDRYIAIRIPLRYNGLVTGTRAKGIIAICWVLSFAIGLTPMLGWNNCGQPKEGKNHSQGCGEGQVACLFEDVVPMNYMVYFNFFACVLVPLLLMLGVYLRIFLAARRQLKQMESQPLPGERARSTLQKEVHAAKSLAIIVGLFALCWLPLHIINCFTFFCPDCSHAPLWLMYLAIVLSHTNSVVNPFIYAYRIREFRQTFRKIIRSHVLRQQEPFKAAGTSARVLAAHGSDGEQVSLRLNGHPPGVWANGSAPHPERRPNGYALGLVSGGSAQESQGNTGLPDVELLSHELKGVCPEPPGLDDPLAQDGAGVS
Sequence of D(1A) dopamine receptor (Homo sapiens) (P21728 whole entry, looked up): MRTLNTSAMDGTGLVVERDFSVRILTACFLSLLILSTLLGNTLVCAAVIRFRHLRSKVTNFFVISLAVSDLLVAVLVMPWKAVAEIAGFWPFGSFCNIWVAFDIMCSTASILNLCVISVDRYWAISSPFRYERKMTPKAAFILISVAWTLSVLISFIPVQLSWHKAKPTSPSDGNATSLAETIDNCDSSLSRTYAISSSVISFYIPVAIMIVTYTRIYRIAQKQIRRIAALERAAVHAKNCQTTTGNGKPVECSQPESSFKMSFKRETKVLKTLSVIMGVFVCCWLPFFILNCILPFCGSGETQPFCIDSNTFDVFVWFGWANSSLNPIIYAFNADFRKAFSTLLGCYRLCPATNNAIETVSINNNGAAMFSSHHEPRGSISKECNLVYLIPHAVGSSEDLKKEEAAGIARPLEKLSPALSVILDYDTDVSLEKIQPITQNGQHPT

As to `OC12N=C(c3ccccc3)SC1Cc1cc(Cl)ccc12` (stereo not drawn), the molecule was classed as inactive in assay [1].
What is called AC50 is the concentration at which the activity in the assay is half-maximal. In the case of `COc1cc(C(=O)NC2CCN(C)CC2)ccc1Nc1ncc2c(n1)N(C1CCCC1)CC(F)(F)C(=O)N2C`, the AC50 in assay [1] is 23.2 µM (active); in [2], 9.85 µM (active); in [3], 23.2 µM (active); in [4], 4.71 µM (active); in assay [5] it was 3.25 µM (active); in assay [6] it was 13.8 µM (active). The AC50 was 14 µM (active) in assay [7], 2.74 µM (active) in assay [8] and 5.54 µM (active) in assay [9].
Take `CCOC(=O)O[C@H](C)OC(=O)c1ccc2c(c1)cc(C(=O)NC1CCN(C(C)C)CC1)n2Cc1cc(-c2ccc(Cl)s2)on1`: the AC50 was 23.6 µM (active) in assay [1]; 16.6 µM (active) in assay [2]; 7.12 µM (active) in [10]; 15.9 µM (active) in assay [4]; 2.12 µM (active) in [5]; 10.2 µM (active) in [6]. Also, the AC50 was 6.3 µM (active) in [7]; 6.33 µM (active) in assay [11]; 12.9 µM (active) in [12]; 20 µM (active) in assay [13]; 20.9 µM (active) in assay [14]; 14.3 µM (active) in [15]. Also, the AC50 is 7.84 µM (active) in [8] and 1.75 µM (active) in [16].
Consider `CCCCCCCC[Si](OCC)(OCC)OCC`, for which the call in assay [3] was inactive.
Take `CC/C(=C(/CC)c1ccc(O)cc1)c1ccc(O)cc1`: the AC50 was 5.08 µM (active) in assay [17]; 15.1 µM (active) in assay [3]; 25 µM (active) and 19.5 µM (active) in [10]; 4.81 µM (active) in [4]; 43.5 µM (active) in assay [11]; 40.3 µM (active) in assay [12]. Moreover, the AC50 in [13] is 13.9 µM (active). Further, the result in assay [14] was inactive.
In the case of `Cc1cc(F)ccc1-c1cc(N2CC[C@@H](O)[C@H]2CO)ncc1N(C)C(=O)C(C)(C)c1cc(C(F)(F)F)cc(C(F)(F)F)c1`, the molecule was called inactive in assay [17] and in assay [12]. In addition, the AC50 in [10] is 11.7 µM (active); in assay [4] it was 20.4 µM (active); in assay [5], 2.69 µM (active); in [6] it was 20.4 µM (active); in assay [11], 20.4 µM (active); in assay [16], 5.89 µM (active).
`CCN(CC)C(=O)c1cc(S(=O)(=O)Cc2ccccc2)c(N2CCC(c3ccccc3)CC2)cc1N(CC)CCN(C)C`: the concentration at half-maximal activity (AC50) in assay [1] is 8.55 µM (active); in assay [2] it was 12 µM (active); in [3], 23.4 µM (active); in assay [10], 0.971 µM (active); in assay [4], 6.22 µM (active); in [5], 8.87 µM (active). The AC50 was 16.5 µM (active) in assay [12], 16.3 µM (active) in assay [14], 5.59 µM (active) in assay [16] and 8.82 µM (active) in [9]. The result in assay [13] and in [8] was inactive.

Values taken from PubChem BioAssay (EPA / NIEHS).
